Outcome and AC50 data for five molecules are collected here from PubChem BioAssay (EPA / NIEHS).

Inconclusive results are not listed. The source made the active and inactive calls. Rule for the calls, unless noted: active = hit-call score of the fitted dose curve at least 0.9, where 1 is the maximum; inactive = score below 0.9.

Assay [1] is described as follows: ATG_TAL_CIS: Attagene CIS-FACTORIAL HepG2 Assay for human TAL Basal Promoter (AID 2282966).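 Note: background control endpoint measuring basal TAL promoter reporter mRNA not a specific factor.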 To be noted: HepG2 Attagene cis-factorial TAL promoter reporter; actives raise or lower the signal. In short, it runs like this:
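Fluorescence of labelled reporter cDNA fragments, resolved by capillary electrophoresis, gave the readout. Human HepG2 liver cells carried transiently transfected cis-element reporter units and were treated for 24 hours; activity was fitted bidirectionally against DMSO.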

Assay [2] in a line: ATG_TGFb_CIS: Attagene CIS-FACTORIAL HepG2 Assay for human Transforming Growth Factor (TGF) (AID 2282967). As to conditions: HepG2 Attagene CIS TGFb reporter, mRNA transcription; actives raise or lower the signal. In short, it runs like this: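 Readout: fluorescently labeled reporter cDNA fragments resolved by capillary electrophoresis after RT-PCR. Transfected HepG2 cells dosed for 24 h; endogenous TF activity at TGFB1-linked cis element; gain or loss fitted relative to DMSO.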

Assay [3] in a line: ATG_VDRE_CIS: Attagene CIS-FACTORIAL HepG2 Assay for human Vitamin D Receptor Element (VDRE) (AID 2282968). As to conditions: HepG2 VDRE cis-reporter transcription, actives raise or lower the signal. In short, it runs like this: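 RT-PCR/CE readout of reporter mRNA; HepG2, transient transfection, 24 h dosing; DMSO baseline; bidirectional analysis.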
Assay [4] concerns the target Nuclear receptor subfamily 1 group I member 3 (Homo sapiens) (UniProt Q14994). Kind of assay: ATG_CAR_TRANS: Attagene TRANS-FACTORIAL HepG2 Assay for human Constitutive Androstane Receptor (CAR) (AID 2282969; active = hit-call score of the fitted dose curve at least 0.9, where 1 is the maximum;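 note: activators raise reporter mRNA above DMSO so AC50 marks induction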). As to conditions: HepG2 Attagene TRANS-FACTORIAL CAR reporter. In short, it runs like this: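 HepG2 cells transiently transfected with multiplexed GAL4-UAS reporter units expressing chimeric NR-Gal4 proteins; compound exposure 24 h. Reporter mRNA measured by RT-PCR, 6-FAM labelling, HpaI digestion and capillary electrophoresis; gain-of-signal fitted against DMSO baseline.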

The target in assay [5] is X-box-binding protein 1 (Homo sapiens) (UniProt P17861). Kind of assay: ATG_Xbp1_CIS: Attagene CIS-FACTORIAL HepG2 Assay for human X-box Binding Protein 1 (XBP1) (AID 2282972). As to conditions: HepG2 XBP1 cis-element reporter, Attagene multiplex; actives raise or lower the signal. In short, it runs like this:
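HepG2 cells transiently transfected with multiple cis-element reporter units report endogenous TF activity; 24 h exposure, then reporter mRNA measured by RT-PCR, 6-FAM labelling, HpaI digestion and capillary electrophoresis. Bidirectional fitting versus DMSO.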

The nature of assay [6]: ATG_M_19_TRANS: Attagene TRANS-FACTORIAL HepG2 Assay for M19 Transcription Factor (Internal Marker) (AID 2282974; active = hit-call score of the fitted dose curve at least 0.9, where 1 is the maximum). As to conditions: HepG2 Attagene TRANS-FACTORIAL M19 internal marker reporter. In short, it runs like this:
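24 h chemical exposure of transiently transfected HepG2 (MRTU library). RNA → oligo(dT) RT → PCR → 6-FAM labelling → HpaI cut → CE fluorescence. Positive-direction fit vs DMSO baseline; background internal-marker readout.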

The target in assay [7] is Nuclear receptor subfamily 4 group A member 2 (Homo sapiens) (UniProt P43354). Kind of assay: ATG_NURR1_TRANS: Attagene TRANS-FACTORIAL HepG2 Assay for human Nuclear Receptor Related Protein 1 (NURR1) (AID 2282985; active = hit-call score of the fitted dose curve at least 0.9, where 1 is the maximum). As to conditions: HepG2 Attagene TRANS reporter, mRNA readout. The essentials: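 After 24 h chemical dosing, total RNA from transiently transfected HepG2 cells was reverse-transcribed and reporter cDNA PCR-amplified, FAM-labelled and analysed by capillary electrophoresis. Activity fitted in positive direction, DMSO as negative control.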

Assay [8] has as its target Transcriptional activator Myb (Homo sapiens) (UniProt P10242). Kind of assay: ATG_Myb_CIS: Attagene CIS-FACTORIAL HepG2 Assay for human Myeloblastosis (Myb) Proto-Oncogene Transcription Factor (AID 2282986). As to conditions: HepG2 Attagene CIS-FACTORIAL Myb reporter transcription; actives raise or lower the signal. The essentials:
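HepG2, transient MRTU transfection (cis-element promoters, endogenous TF activity), 24 h compound exposure. Readout: reporter mRNA via RT-PCR, 6-FAM labeling, HpaI digest, capillary electrophoresis. Gain/loss fit vs DMSO.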

The target of assay [9] is Nuclear respiratory factor 1 (Homo sapiens) (UniProt Q16656). Kind of assay: ATG_NRF1_CIS: Attagene CIS-FACTORIAL HepG2 Assay for human Nuclear Respiratory Factor 1 (NRF1) Orphan Gene (AID 2282987). To be noted: HepG2 NRF1 cis-element reporter, Attagene multiplex; actives raise or lower the signal. In short, it runs like this:
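Endogenous NRF1-driven reporter transcription measured in transiently transfected human HepG2 liver cells. Readout: reporter mRNA by RT-PCR and capillary electrophoresis with fluorescence detection, 24 h post-dosing. Gain or loss of signal fitted relative to DMSO baseline.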

Assay [10] is described as follows: ATG_NFI_CIS: Attagene CIS-FACTORIAL HepG2 Assay for human Nuclear Factor I (NFI) (AID 2282989). To be noted: HepG2 cis-regulatory reporter, NFI response element transcription; actives raise or lower the signal. The essentials:
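Read-out: reporter mRNA via RT-PCR plus capillary electrophoresis with fluorescence detection. Transiently transfected HepG2 (endogenous TF activity on cis promoters), 24 h compound exposure; gain or loss of signal fitted against DMSO.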

Assay [11] deals with Myc proto-oncogene protein (Homo sapiens) (UniProt P01106). Kind of assay: ATG_Myc_CIS: Attagene CIS-FACTORIAL HepG2 Assay for human Myelocytomatosis (Myc) Proto-Oncogene Transcription Factor (AID 2282990). As to conditions: HepG2, Attagene cis-reporter transcription factor activity; actives raise or lower the signal. In short, it runs like this: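 HepG2 cells transiently transfected with multiple cis-promoter-driven reporter transcription units, so endogenous TF activity is read. After 24 h compound exposure, reporter mRNA was quantified by RT-PCR, 6-FAM labelling, HpaI digestion and capillary electrophoresis; bidirectional fit versus DMSO.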

The target in assay [12] is Oxysterols receptor LXR-beta (Homo sapiens) (UniProt P55055). Kind of assay: ATG_LXRb_TRANS: Attagene TRANS-FACTORIAL HepG2 Assay for human Liver X Receptor beta (LXRb) (AID 2282981; active = hit-call score of the fitted dose curve at least 0.9, where 1 is the maximum). To be noted: HepG2 Attagene TRANS GAL4-LXRb reporter, mRNA. The essentials: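 In this TRANS format, exogenous chimeric NR-Gal4 protein activity, not endogenous factors, drives reporter expression in transfected human HepG2 cells. Exposure lasted 24 h; reporter mRNA was read by fluorescent capillary electrophoresis.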

Assay [13] addresses Hepatocyte nuclear factor 4-alpha (Homo sapiens) (UniProt P41235). Kind of assay: ATG_HNF4a_TRANS: Attagene TRANS-FACTORIAL HepG2 Assay for human Hepatocyte Nuclear Factor 4 alpha (HNF4a) (AID 2282982; active = hit-call score of the fitted dose curve at least 0.9, where 1 is the maximum). To be noted: HepG2 HNF4a transactivation reporter, mRNA readout. In short, it runs like this:
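Cells used were human HepG2, transiently carrying GAL4-UAS reporter units read out against exogenous NR-GAL4 chimeras. Reporter transcript levels after 24 h dosing were quantified by fluorescent RT-PCR and capillary electrophoresis.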

Assay [14] is described as follows: ATG_M_06_TRANS: Attagene TRANS-FACTORIAL HepG2 Assay for M06 Transcription Factor (Internal Marker) (AID 2282983; active = hit-call score of the fitted dose curve at least 0.9, where 1 is the maximum). To be noted: HepG2 Attagene TRANS M06 internal marker reporter. The essentials:
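Transfect HepG2 with MRTUs → dose compounds 24 h → isolate RNA, oligo(dT) RT → PCR with reporter primers → 6-FAM primer extension → HpaI digest → CE fragment analysis. Positive direction vs DMSO.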

Assay [15] concerns the target Estrogen-related receptor gamma (Homo sapiens) (UniProt P62508). Kind of assay: ATG_ERRg_TRANS: Attagene TRANS-FACTORIAL HepG2 Assay for human Estrogen-Related Receptor gamma (ERRg) (AID 2282977; active = hit-call score of the fitted dose curve at least 0.9, where 1 is the maximum;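 note: hits increase reporter signal over DMSO so potencies reflect activators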). As to conditions: HepG2 Attagene TRANS reporter, ERRg transactivation. The essentials: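 HepG2 cells transiently transfected with multiplexed GAL4-UAS reporter units driven by chimeric NR-Gal4 proteins; 24 h exposure. Reporter mRNA quantified by RT-PCR, fluorescent labelling, HpaI digestion and capillary electrophoresis; gain of signal vs DMSO.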

The target of assay [16] is Bile acid receptor (Homo sapiens) (UniProt Q96RI1). Kind of assay: ATG_FXR_TRANS: Attagene TRANS-FACTORIAL HepG2 Assay for Farnesoid X Receptor (FXR) (AID 2282979; active = hit-call score of the fitted dose curve at least 0.9, where 1 is the maximum;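 note: hits raise reporter mRNA above DMSO so AC50 marks FXR activation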). As to conditions: HepG2 Attagene TRANS FXR-GAL4 reporter transcription. In short, it runs like this: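 Transient transfection of HepG2 with multiplexed GAL4-UAS reporter units; exogenous FXR-GAL4 chimera. Dose 24 h → TriZol RNA → oligo(dT) RT → PCR, 6-FAM primer extension, HpaI cut → CE. Gain vs DMSO.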

For assay [17], the target named is Oxysterols receptor LXR-alpha (Homo sapiens) (UniProt Q13133). Kind of assay: ATG_LXRa_TRANS: Attagene TRANS-FACTORIAL HepG2 Assay for human Liver X Receptor alpha (LXRa) (AID 2282980; active = hit-call score of the fitted dose curve at least 0.9, where 1 is the maximum). As to conditions: HepG2 Attagene TRANS reporter, LXRa transactivation. In short, it runs like this: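 Transfect HepG2 with GAL4-UAS multiplex reporter constructs (TRANS format, chimeric receptor-GAL4); treat 24 h; extract RNA, reverse-transcribe, PCR-amplify, FAM-label, HpaI-digest; resolve fragments by capillary electrophoresis. Upward response vs DMSO.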

The target of assay [18] is Glucocorticoid receptor (Homo sapiens) (UniProt P04150). Kind of assay: ATG_GR_TRANS: Attagene TRANS-FACTORIAL HepG2 Assay for human Glucocorticoid Receptor (GR) (AID 2282978; active = hit-call score of the fitted dose curve at least 0.9, where 1 is the maximum;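 note: activators score as hits since higher reporter transcript over DMSO is fitted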). As to conditions: HepG2 Attagene TRANS GR reporter, mRNA transcription. The essentials: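 Transient MRTU transfection of HepG2 (GAL4-UAS reporters, exogenous NR-GAL4 chimeras), 24 h dosing. Readout: reporter transcript via RT-PCR + capillary electrophoresis fluorescence. Positive direction vs DMSO baseline.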

For assay [19], the target named is Estrogen receptor (Homo sapiens) (UniProt P03372). Kind of assay: ATG_ERa_TRANS: Attagene TRANS-FACTORIAL HepG2 Assay for human Estrogen Receptor alpha (ERa) (AID 2282970; active = hit-call score of the fitted dose curve at least 0.9, where 1 is the maximum). As to conditions: HepG2 Attagene TRANS ERa GAL4 reporter, mRNA. In short, it runs like this: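 Human liver HepG2, transient transfection of multiple GAL4-UAS reporter units; TRANS format (exogenous NR-Gal4 chimera). 24 h dosing. Readout: reporter mRNA, RT-PCR, 6-FAM primer extension, HpaI digest, capillary electrophoresis. Positive direction vs DMSO.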

The nature of assay [20]: ATG_M_32_TRANS: Attagene TRANS-FACTORIAL HepG2 Assay for M32 Transcription Factor (Internal Marker) (AID 2282984; active = hit-call score of the fitted dose curve at least 0.9, where 1 is the maximum;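 note: transcript level of a background control reporter unit measured by RT-PCR and capillary electrophoresis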). To be noted: HepG2 Attagene TRANS M32 internal marker reporter. The essentials:
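Human hepatoma HepG2, transient MRTU transfection, 24 h treatment. RNA → RT-PCR → fluorescent primer extension → HpaI digest (2 h, 37 C) → CE. Positive-direction fit vs DMSO.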

Chain of X-box-binding protein 1 (Homo sapiens) (P17861 whole entry, looked up): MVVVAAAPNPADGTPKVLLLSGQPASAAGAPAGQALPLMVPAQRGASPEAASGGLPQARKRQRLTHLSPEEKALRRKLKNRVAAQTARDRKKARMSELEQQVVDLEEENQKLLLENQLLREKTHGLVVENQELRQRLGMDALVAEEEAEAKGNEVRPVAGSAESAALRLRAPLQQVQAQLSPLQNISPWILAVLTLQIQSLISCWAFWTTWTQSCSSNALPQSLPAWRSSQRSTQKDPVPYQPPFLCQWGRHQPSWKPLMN
Chain of Myc proto-oncogene protein (Homo sapiens) (P01106 whole entry, looked up): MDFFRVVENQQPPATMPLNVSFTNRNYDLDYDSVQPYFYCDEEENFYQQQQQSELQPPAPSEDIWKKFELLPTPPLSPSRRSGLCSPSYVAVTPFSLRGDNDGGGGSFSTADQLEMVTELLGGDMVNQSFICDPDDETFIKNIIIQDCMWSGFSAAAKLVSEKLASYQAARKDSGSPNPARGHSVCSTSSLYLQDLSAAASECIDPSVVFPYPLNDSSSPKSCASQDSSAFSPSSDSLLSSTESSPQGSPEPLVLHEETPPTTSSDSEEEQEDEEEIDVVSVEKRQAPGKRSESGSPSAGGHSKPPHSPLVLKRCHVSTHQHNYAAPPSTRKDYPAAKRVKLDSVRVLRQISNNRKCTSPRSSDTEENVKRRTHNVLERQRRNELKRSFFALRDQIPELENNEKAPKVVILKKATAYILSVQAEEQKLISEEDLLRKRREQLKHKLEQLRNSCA
Chain of Transcriptional activator Myb (Homo sapiens) (P10242 whole entry, looked up): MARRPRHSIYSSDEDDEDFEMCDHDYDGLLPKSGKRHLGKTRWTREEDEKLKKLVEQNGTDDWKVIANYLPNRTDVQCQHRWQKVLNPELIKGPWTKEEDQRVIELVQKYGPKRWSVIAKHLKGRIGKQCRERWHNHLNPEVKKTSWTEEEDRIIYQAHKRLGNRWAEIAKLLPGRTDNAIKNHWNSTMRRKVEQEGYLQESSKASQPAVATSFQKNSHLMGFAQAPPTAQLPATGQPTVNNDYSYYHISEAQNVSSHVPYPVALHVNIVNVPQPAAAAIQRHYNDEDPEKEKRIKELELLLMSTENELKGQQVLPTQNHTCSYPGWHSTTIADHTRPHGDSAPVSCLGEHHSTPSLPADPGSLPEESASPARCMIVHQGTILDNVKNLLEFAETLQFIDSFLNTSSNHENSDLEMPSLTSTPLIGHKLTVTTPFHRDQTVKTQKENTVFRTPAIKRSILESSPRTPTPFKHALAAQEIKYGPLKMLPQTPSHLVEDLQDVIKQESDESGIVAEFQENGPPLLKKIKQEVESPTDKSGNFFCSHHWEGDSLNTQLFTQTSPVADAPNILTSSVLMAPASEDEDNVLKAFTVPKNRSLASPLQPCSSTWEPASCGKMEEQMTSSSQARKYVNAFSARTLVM
Chain of Nuclear receptor subfamily 1 group I member 3 (Homo sapiens) (Q14994 whole entry, looked up, the tested form may be a part): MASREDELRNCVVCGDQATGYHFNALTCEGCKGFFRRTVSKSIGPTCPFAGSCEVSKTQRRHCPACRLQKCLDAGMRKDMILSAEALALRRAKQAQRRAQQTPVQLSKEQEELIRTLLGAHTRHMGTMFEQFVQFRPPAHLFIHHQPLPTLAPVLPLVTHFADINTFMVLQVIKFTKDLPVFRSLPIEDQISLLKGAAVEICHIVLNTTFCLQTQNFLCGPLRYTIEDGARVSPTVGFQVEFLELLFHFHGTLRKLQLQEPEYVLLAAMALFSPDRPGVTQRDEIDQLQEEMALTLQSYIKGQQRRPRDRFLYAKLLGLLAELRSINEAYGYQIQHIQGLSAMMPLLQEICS
Chain of Nuclear receptor subfamily 4 group A member 2 (Homo sapiens) (P43354 whole entry, looked up): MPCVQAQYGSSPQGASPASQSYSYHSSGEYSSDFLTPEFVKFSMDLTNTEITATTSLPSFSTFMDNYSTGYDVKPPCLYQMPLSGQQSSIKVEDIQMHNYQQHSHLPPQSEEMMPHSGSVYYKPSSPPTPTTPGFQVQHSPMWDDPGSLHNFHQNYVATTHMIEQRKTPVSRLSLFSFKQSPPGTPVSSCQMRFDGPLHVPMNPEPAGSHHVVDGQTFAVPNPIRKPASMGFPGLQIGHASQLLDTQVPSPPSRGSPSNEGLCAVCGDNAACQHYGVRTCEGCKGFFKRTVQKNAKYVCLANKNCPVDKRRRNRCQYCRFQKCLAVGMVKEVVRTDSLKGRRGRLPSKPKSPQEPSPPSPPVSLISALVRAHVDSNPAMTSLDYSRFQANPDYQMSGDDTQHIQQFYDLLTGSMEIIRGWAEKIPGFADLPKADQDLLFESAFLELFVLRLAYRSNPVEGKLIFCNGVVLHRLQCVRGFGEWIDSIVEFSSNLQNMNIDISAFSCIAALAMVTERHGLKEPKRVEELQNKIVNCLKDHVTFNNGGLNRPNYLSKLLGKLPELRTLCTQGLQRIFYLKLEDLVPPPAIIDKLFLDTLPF
Chain of Hepatocyte nuclear factor 4-alpha (Homo sapiens) (P41235 whole entry, looked up, the tested form may be a part): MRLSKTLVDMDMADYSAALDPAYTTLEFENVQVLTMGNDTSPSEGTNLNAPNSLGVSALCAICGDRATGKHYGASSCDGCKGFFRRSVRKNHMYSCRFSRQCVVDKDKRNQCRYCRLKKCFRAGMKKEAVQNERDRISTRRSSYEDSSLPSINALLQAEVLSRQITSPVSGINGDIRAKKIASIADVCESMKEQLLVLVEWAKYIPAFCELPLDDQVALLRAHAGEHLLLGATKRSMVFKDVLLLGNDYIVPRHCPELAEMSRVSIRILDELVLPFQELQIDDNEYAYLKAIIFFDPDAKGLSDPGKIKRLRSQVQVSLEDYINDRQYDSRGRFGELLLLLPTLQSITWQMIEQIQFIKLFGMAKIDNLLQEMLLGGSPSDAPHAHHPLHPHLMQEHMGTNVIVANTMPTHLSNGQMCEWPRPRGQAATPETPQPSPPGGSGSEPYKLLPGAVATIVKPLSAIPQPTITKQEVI
Chain of Oxysterols receptor LXR-beta (Homo sapiens) (P55055 whole entry, looked up, the tested form may be a part): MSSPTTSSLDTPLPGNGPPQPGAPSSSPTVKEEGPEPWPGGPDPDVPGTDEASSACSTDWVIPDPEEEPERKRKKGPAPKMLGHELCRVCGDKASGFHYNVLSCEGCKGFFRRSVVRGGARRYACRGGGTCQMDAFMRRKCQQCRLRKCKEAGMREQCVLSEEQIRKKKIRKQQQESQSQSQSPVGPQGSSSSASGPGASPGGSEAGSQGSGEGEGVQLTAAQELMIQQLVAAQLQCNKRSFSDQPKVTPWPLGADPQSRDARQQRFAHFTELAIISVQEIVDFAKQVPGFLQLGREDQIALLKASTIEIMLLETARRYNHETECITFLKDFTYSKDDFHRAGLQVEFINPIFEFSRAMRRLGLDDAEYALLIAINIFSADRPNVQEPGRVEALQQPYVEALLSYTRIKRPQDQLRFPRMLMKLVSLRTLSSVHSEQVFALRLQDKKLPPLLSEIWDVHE
Chain of Nuclear respiratory factor 1 (Homo sapiens) (Q16656 whole entry, looked up): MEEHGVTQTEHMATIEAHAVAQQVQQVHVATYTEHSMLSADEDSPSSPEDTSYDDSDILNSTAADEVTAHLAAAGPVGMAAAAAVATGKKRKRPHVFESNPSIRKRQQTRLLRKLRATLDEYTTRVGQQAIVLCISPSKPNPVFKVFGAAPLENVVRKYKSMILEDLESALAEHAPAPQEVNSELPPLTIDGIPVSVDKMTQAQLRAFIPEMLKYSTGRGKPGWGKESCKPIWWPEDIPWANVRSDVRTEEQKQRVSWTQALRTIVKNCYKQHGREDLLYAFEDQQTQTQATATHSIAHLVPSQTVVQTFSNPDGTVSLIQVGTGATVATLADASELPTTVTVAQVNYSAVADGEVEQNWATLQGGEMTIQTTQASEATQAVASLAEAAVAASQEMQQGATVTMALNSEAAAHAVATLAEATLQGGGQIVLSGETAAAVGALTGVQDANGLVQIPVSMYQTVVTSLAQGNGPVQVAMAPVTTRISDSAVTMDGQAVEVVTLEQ
Chain of Glucocorticoid receptor (Homo sapiens) (P04150 whole entry, looked up, the tested form may be a part): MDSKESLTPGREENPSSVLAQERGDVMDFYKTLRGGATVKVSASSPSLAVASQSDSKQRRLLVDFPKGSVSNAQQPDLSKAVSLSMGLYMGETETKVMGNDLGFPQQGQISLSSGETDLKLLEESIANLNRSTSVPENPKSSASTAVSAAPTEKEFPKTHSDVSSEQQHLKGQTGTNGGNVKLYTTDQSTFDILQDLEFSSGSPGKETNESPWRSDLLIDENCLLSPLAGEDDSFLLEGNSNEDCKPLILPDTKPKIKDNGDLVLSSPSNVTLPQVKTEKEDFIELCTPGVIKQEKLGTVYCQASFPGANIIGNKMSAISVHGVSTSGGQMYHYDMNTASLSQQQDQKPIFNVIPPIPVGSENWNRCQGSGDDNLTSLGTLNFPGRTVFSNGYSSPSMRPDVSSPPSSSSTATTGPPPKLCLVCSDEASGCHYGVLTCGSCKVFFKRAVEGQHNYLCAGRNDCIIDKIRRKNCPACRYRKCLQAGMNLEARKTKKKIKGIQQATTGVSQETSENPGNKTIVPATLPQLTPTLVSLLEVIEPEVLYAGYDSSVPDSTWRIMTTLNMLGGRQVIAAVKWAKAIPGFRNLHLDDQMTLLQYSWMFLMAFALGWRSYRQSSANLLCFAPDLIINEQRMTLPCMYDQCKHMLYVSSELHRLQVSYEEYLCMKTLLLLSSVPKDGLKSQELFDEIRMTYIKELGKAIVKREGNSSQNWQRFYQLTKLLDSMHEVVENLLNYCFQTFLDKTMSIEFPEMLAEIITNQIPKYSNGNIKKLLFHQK
Chain of Estrogen-related receptor gamma (Homo sapiens) (P62508 whole entry, looked up, the tested form may be a part): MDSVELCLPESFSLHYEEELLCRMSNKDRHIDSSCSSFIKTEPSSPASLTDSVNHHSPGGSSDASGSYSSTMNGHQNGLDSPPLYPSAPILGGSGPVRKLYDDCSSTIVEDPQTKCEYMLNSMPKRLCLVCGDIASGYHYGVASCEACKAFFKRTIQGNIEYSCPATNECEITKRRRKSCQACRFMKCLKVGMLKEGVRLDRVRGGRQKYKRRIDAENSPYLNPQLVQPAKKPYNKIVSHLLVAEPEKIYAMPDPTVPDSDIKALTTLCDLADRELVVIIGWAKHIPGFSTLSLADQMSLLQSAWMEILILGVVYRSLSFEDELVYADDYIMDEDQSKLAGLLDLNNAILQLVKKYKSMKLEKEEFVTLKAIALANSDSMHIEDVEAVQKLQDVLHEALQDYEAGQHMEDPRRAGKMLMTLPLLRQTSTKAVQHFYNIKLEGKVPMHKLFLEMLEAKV

Take `Cc1cn([C@H]2C=C[C@@H](CO)O2)c(=O)[nH]c1=O`: the molecule was called inactive in assay [1], in assay [2], in assay [3], in [4], in [5] and in [6]. For the same molecule, the call in [7], in [8], in assay [9], in assay [10] and in [11] was inactive.

In general, AC50 refers to the concentration at which the activity in the assay is half-maximal. As for `CC(C)c1cccc(C(C)C)c1NC(=O)NS(=O)(=O)c1cc(C(C)(C)O)co1`, the call in [1], in assay [2], in [5], in assay [12], in assay [13] and in assay [14] was inactive. In addition, the call in [7], in assay [8], in assay [9], in [10] and in [11] was inactive. Further, the AC50 in assay [3] was 29.7 µM (active).

Regarding `c1ccc2occc2c1`, the molecule was classed as inactive in assay [1], in assay [2], in [4], in assay [5], in assay [15] and in assay [16]. For the same molecule, the molecule was classed as inactive in assay [17], in assay [12], in assay [14], in [7], in assay [8] and in assay [9]. In addition, the molecule was called inactive in assay [10] and in assay [11].

On to `C=CCCCCCCCCCCCC`, for which the call in assay [1], in assay [2], in assay [4], in assay [5], in assay [6] and in assay [18] was inactive. Also, the result in assay [12], in assay [13], in [7], in assay [8], in assay [9] and in [10] was inactive. In addition, the outcome in assay [11] was inactive.

As to `NC(=Nc1ccccc1)Nc1ccccc1`, the outcome in [1], in assay [2], in [19], in assay [6], in assay [18] and in assay [16] was inactive. Further, the molecule was classed as inactive in assay [12], in [13], in [14], in assay [20], in assay [8] and in assay [9]. The call in assay [10] and in assay [11] was inactive. The AC50 in assay [5] is 57.2 µM (active).
